Test results as given in the supplement of paper PMC6555819.

What follows are sequences tested on PPARg:RXRa 270nM:90nM, anti-RXR (NR concentration 270 nM, RXRa partner concentration 90 nM) (assay: PBM binding z-score (relative to random genomic background probes); higher = stronger binding; sequences stand for … in GC…GCGATTGACAGCGTAGAATGAAGG).
Outline: (§1)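 Ligand-free nuclear receptor dimers were bound for 1 h to custom Agilent 4×180K protein-binding microarrays. Detection used antibodies against each partner (one per run). Binding z-scores rest on regression-normalized fluorescence, with random background probes as the reference.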

Sequence | PBM binding z-score
CCGAGTAGGTAACGAGGGGGCATTCAGTGCGAAT | 2.41
CTATTTAGGTTAAGGGGGTCATTCAGTTTGAAAG | 7.14
CTATGTAGGTTCAGGGGGTCATTCAGTTTGAAAG | 6.22
TCGAGTAGGTTACGGGCGCATTCAGGGATGAAGA | 1.62
CTATGTACGTTAAGGGGGTCATTCAGTTTGAAAG | 5.19
CCGAGTAGGTTCCGAGGGGGCATTCAGTGCGAAT | 1.42
CTATGTAGGTTAAGGGGGTCATTTAGTTTGAAAG | 7.62
CCGATTAGGTTACGAGGGGGCATTCAGTGCGAAT | 2.96
CTATGTAGGTTAACGGGGTCATTCAGTTTGAAAG | 6.92
TCGAGTAGGTTACGGGGGCATCCAGGGATGAAGA | 6.05
CCGAGTAGGTTATGAGGGGGCATTCAGTGCGAAT | 3.12
CCGAGTAGGTCACGAGGGGGCATTCAGTGCGAAT | 7.12
TCGAGTAGGTTACGCGGGCATTCAGGGATGAAGA | 1.88
CCGCGTAGGTTACGAGGGGGCATTCAGTGCGAAT | 2.86
CTATGTAGGTTAAGGGGTTCATTCAGTTTGAAAG | 6.53
CCGAGTAGGTTACGATGGGGCATTCAGTGCGAAT | 1.01
TCGAGTAGGTTACGGGGTCATTCAGGGATGAAGA | 6.68

What follows are sequences tested on PPARg:RXRa 30nM:10nM, anti-RXR (NR concentration 30 nM, RXRa partner concentration 10 nM) in the same assay as above.
Outline: as §1

Sequence | PBM binding z-score
CTATGTAGGTTAAGGGGGTTATTCAGTTTGAAAG | 5.05
TCGAGTAGGTTACGGAGGCATTCAGGGATGAAGA | 1.08
CTATGTAGGTTAAGCGGGTCATTCAGTTTGAAAG | 2.6
CGATGTAGGTTAAGGGGGTCATTCAGTTTGAAAG | 6.22
CTATGTAGGTTAAGGGGGCCATTCAGTTTGAAAG | 4.73
CTATGCAGGTTAAGGGGGTCATTCAGTTTGAAAG | 3.13
TCGAGTAGGTTACTGGGGCATTCAGGGATGAAGA | 2.29
CCGACTAGGTTACGAGGGGGCATTCAGTGCGAAT | 1.66
CCGAGTAGGTTACGAGGGGGCATTCGGTGCGAAT | 0.729
TCGAGTAGGTTACGGGGGCATTCAGGGATGAAGA | 3.3
TCGAGTAGGTTACGGGGGCATTAAGGGATGAAGA | 3.23
CAATGTAGGTTAAGGGGGTCATTCAGTTTGAAAG | 6.58
CTATGTAGGTTAATGGGGTCATTCAGTTTGAAAG | 4.64
CCGAGTAGGTTACGAGGCGGCATTCAGTGCGAAT | -0.404
CCGAGTAGGTTACGAGGGCGCATTCAGTGCGAAT | -0.0123
CTATGTAGGTGAAGGGGGTCATTCAGTTTGAAAG | 7.28
TCTAGTAGGTTACGGGGGCATTCAGGGATGAAGA | 5.71
CCGAGTAAGTTACGAGGGGGCATTCAGTGCGAAT | 0.0165
CTATGTAGGGTAAGGGGGTCATTCAGTTTGAAAG | 5
CTATGTAGGTTAAAGGGGTCATTCAGTTTGAAAG | 7.05

Sequence | PBM binding z-score
CTCTGTAGGTTAAGGGGGTCATTCAGTTTGAAAG | 4.4
TCGAGTAGGTTACGGGGGCATTGAGGGATGAAGA | 3.59
CCGAGTAGGTAACGAGGGGGCATTCAGTGCGAAT | 0.082
CTATTTAGGTTAAGGGGGTCATTCAGTTTGAAAG | 4.74
CTATGTAGGTTCAGGGGGTCATTCAGTTTGAAAG | 3.18
TCGAGTAGGTTACGGGCGCATTCAGGGATGAAGA | 1.11
CTATGTACGTTAAGGGGGTCATTCAGTTTGAAAG | 3.25
CCGAGTAGGTTCCGAGGGGGCATTCAGTGCGAAT | 0.548
CTATGTAGGTTAAGGGGGTCATTTAGTTTGAAAG | 6.07
CCGATTAGGTTACGAGGGGGCATTCAGTGCGAAT | 0.437
CTATGTAGGTTAACGGGGTCATTCAGTTTGAAAG | 4.45
TCGAGTAGGTTACGGGGGCATCCAGGGATGAAGA | 3.04
CCGAGTAGGTTATGAGGGGGCATTCAGTGCGAAT | 1.53
CCGAGTAGGTCACGAGGGGGCATTCAGTGCGAAT | 4.32
TCGAGTAGGTTACGCGGGCATTCAGGGATGAAGA | 1.46
CCGCGTAGGTTACGAGGGGGCATTCAGTGCGAAT | 0.411
CTATGTAGGTTAAGGGGTTCATTCAGTTTGAAAG | 4.01
CCGAGTAGGTTACGATGGGGCATTCAGTGCGAAT | -0.257
TCGAGTAGGTTACGGGGTCATTCAGGGATGAAGA | 4.18
